What is called inhibition is the relative decrease from the control value, in per cent.

In all, about 300,000 compounds went through this assay and about 1,000 (0.33%) were called active. Cut-off read from the data, not from the text of the source: active = inhibition above about 28%; inactive = the rest. Only a selection was taken, and actives are over-represented in it overall.

The assay concerns EBNA-1 (Epstein-Barr virus nuclear antigen 1), Human herpesvirus 4. As to the kind of experiment: EBNA-1 DNA-binding inhibitors, primary screen, biochemical, fluorescence polarization (AID 1950). The note with it: at 14.8 µM, hits give high values. On the technique in general: Polarisation of emitted light reports the rotation of a fluorescent probe.
As to `CC(=O)CC[C@@H](C)O[C@@H]1OC(C)[C@H](O)CC1O` (stereo partly drawn), the inhibition was 4.39% (inactive). Consider `Cc1ccn2c(=O)nc(SCC(=O)NCc3ccc(F)cc3)nc2c1`, for which the inhibition was -14.5% (inactive).

As to `NC(=O)C(Cc1ccccc1)NC(=O)C12CC3CC(CC(C3)C1)C2` (stereo not drawn), the inhibition is 3.55% (inactive).

Regarding `CN1CCC(=NNC(=O)CN(c2cccc(Cl)c2)S(C)(=O)=O)CC1`, the inhibition is -1.28% (inactive). With `COc1ccc(CCn2c(NCCCN3CCOCC3)nc3c2c(=O)[nH]c(=O)n3C)cc1`, the inhibition was 5.1% (inactive).

For `CC(C)CNC(=O)C(=O)Nc1ccc(N(C)C)cc1`, the inhibition is -3.03% (inactive). Turning to `CN(C)S(=O)(=O)c1cccc(-c2nn(-c3ccccc3)cc2/C=C2\SC(=S)N(CC(=O)O)C2=O)c1`, the inhibition was 1.09% (inactive). As for `O=C(N/N=C/c1sc(N2CCCCC2)nc1-c1cccs1)c1cccnc1`, the inhibition was -5.56% (inactive). The figure for `C=CCN(C(=O)Nc1ccc2oc(C)nc2c1)c1ccccc1` is 14.4% (inactive); for `CCOc1ccc(CCNC(=O)COC(=O)c2ccc(F)c(S(=O)(=O)N3CCOCC3)c2)cc1OCC` it is -5.23% (inactive); for `Cc1[nH]n(C(N)=S)c(=O)c1N=Nc1ccc(Cl)cc1Cl` it is 27.7% (active).

With `O=[N+]([O-])c1cccc(S(=O)(=O)N2CCCCCC2)c1`, the inhibition is 1.71% (inactive). Consider `C/C(=N\NC(=S)NCc1ccccc1)c1ccc(Cl)cc1`, for which the inhibition is -0.89% (inactive). Under `C/C(=N\N=C(N)N)c1ccc(Cl)cc1` stands 39.1% (active); under `Cc1nc2ccc(S(=O)(=O)N(C)CC(=O)NC(C)c3ccccc3)cc2s1` (stereo not drawn), -7.08% (inactive). Under `CCc1ccccc1OCC(=O)Nc1ccc2c(c1)OCCO2` stands -5.94% (inactive); under `CCN(CC(=O)Nc1c(F)cccc1F)C(=O)CN1c2cccc3cccc(c23)S1(=O)=O`, -4.49% (inactive); under `COc1cccc(N2CC(C(=O)Nc3c(C)cccc3C)CC2=O)c1` (stereo not drawn), -0.66% (inactive). On to `Cc1cc(OCC(=O)NCC(O)c2ccccc2)c2c(C)c(C)c(=O)oc2c1` (stereo not drawn), for which the inhibition is 3.74% (inactive).

Turning to `COc1ccc(Cc2nnc(NC(=O)c3ccc(OC)cc3OC)s2)cc1`, the inhibition is -11.6% (inactive). As to `CCN(CC(=O)Nc1c(F)cccc1F)C(=O)C1CCC1`, the inhibition was -2.05% (inactive). In the case of `Cc1ccc(OCCC(=O)OCC(=O)N2c3ccccc3NC(=O)C2(C)C)cc1`, the inhibition was -1.98% (inactive). On to `CCOCCCN(C)C1CCN(C(=O)c2oc3ccccc3c2NC(=O)Cc2cccc([N+](=O)[O-])c2)CC1`, for which the inhibition is -6.1% (inactive).

Take `CC(=O)Nc1ccc(S(=O)(=O)Nc2nccc(/C=C/c3ccccc3F)n2)cc1`: the inhibition was 3.71% (inactive). As to `CC(=O)c1cc2c(cc1NC(=O)Cn1nc(-c3ccc(F)cc3)ccc1=O)OCO2`, the inhibition was -3.93% (inactive).

Take `O=C(CC(=O)N/N=C\c1cccc(Cl)c1Cl)NCc1ccccc1`: the inhibition was 0.69% (inactive).

For `Nc1ccc(S(=O)(=O)Nc2nccc(/C=C/c3ccc(Br)s3)n2)cc1`, the inhibition was 40.2% (active). In the case of `O=C(COc1ccc(/C=N/NC(=O)c2ccc(O)cc2)cc1)Nc1ccc([N+](=O)[O-])cc1`, the inhibition is 52.6% (active).

Take `CC(C)Nc1nc(N(c2ccccc2)c2ccccc2)nc(-n2ccnc2)n1`: the inhibition was 1.21% (inactive). With `CCN(CC)c1ccc2cc(C(N)=O)/c(=N\NC(=O)c3ccncc3)oc2c1`, the inhibition was 9.01% (inactive). Take `Cc1ccc(NC(=O)c2cc(-c3ccccc3O)n[nH]2)cc1C`: the inhibition is -0.09% (inactive). In the case of `O=C(NNC(=O)c1cc2c(s1)CCCC2)c1ccccc1`, the inhibition is 6.96% (inactive). On to `CCCCNC(=O)CCn1nc(-c2ccc(Cl)cc2)ccc1=O`, for which the inhibition is -9.91% (inactive). For `CCc1ccc(NC(=O)Nc2ccncc2)cc1`, the inhibition was -0.73% (inactive).

As for `COc1ccc(N(C)C(=O)C2CCN(S(=O)(=O)c3cccc4nsnc34)CC2)cc1`, the inhibition is -5.5% (inactive). Take `CC(=O)Nc1ccc(NC(=S)NC(=O)c2ccc([N+](=O)[O-])c(C)c2)cc1`: the inhibition is -0.91% (inactive).

With `COC(=O)c1sc(NC(=O)c2ccc(OC)cc2OC)nc1C`, the inhibition is 5.25% (inactive). In the case of `CCOc1ccc(C(C(=O)NCCOC)N(CCOC)C(=O)CCC(=O)Nc2ccccn2)cc1` (stereo not drawn), the inhibition was -5.61% (inactive). Consider `COc1ccc(C)cc1NC(=O)NCc1ccccn1`, for which the inhibition is 110% (active). `O=C(OCC1O[C@@H](OC(=O)c2cc(O)c(O)c(O)c2)[C@@H](OC(=O)c2cc(O)c(O)c(O)c2)[C@@H](OC(=O)c2cc(O)c(O)c(O)c2)[C@@H]1OC(=O)c1cc(O)c(O)c(O)c1)c1cc(O)c(O)c(O)c1` (stereo partly drawn): the inhibition was 36.5% (active). With `O=C(NCCOc1cccnc1)c1ccc(OC2CCN(Cc3ccccn3)CC2)cc1`, the inhibition was 6.33% (inactive).

With `O=C(NC1CCCC1)C(c1ccccn1)N(C(=O)c1csnn1)C1CCCC1` (stereo not drawn), the inhibition was 2.45% (inactive).

With `COc1ccccc1NC(=O)CSc1nc2sc3c(c2c(=O)n1-c1ccccc1)CCN(C)C3`, the inhibition was -6.51% (inactive).

For `O=C(CCCn1c(SCC(=O)c2ccccc2)nc2ccccc2c1=O)NCC1CCCO1` (stereo not drawn), the inhibition is 1.63% (inactive). Take `Cc1cccc(NC(=O)NC2(C)CCS(=O)(=O)C2)c1` (stereo not drawn): the inhibition is -12.1% (inactive).

With `CCC(=O)Nc1ccc(C(=O)Nc2ccc3c(c2)C(=O)N(CC2CCCO2)C3=O)cc1` (stereo not drawn), the inhibition is 57.9% (active). For `CSCCC(NS(=O)(=O)c1ccc2c(c1)oc(=O)n2C)C(=O)NCc1ccccc1` (stereo not drawn), the inhibition was 1.42% (inactive). On to `Cc1cccc(N(CC(=O)Nc2ccc(-c3nc4ccc(C)cc4s3)cc2)S(C)(=O)=O)c1`, for which the inhibition was 46.6% (active). In the case of `CCOC(=O)Cc1csc(NC(=O)COc2ccc3c(C)cc(=O)oc3c2)n1`, the inhibition was -2.07% (inactive). For `COc1cccc(N2CC(NS(=O)(=O)c3cccs3)CC2=O)c1` (stereo not drawn), the inhibition is -3.98% (inactive). The figure for `COc1ccc2nc(SCc3ccccc3)nc(C)c2c1` is 11.4% (inactive). The figure for `O=C(CN1CCSCC1)N/N=C/c1ccc(F)cc1` is 10.8% (inactive). The figure for `O=C(NCc1ccccc1)C1=C[C@@H](c2ccccc2)C[C@@H](OCCCCO)O1` is -2.36% (inactive); for `Cc1ccc(-n2c(C)cc(/C=C(\C#N)C(=O)NCC3CCCO3)c2C)cc1` (stereo not drawn) it is 7.66% (inactive). As to `CC/C(O)=C1\C(=O)CC(C)(C)CC1=NCCc1nc2ccccc2[nH]1`, the inhibition is 0.38% (inactive). As for `COc1ccc(C(=O)Nc2cccc(NC(=O)c3ccc(OC)cc3OC)n2)c(OC)c1`, the inhibition was 64.7% (active).

As to `COc1ccccc1C(=O)COC(=O)CNS(=O)(=O)c1ccc(NC(C)=O)cc1`, the inhibition was 0.54% (inactive).

Take `Nc1nnc(SCC(=O)Nc2ccc3nc(SCC(=O)Nc4ccccc4)sc3c2)s1`: the inhibition was 45.6% (active).

The values are drawn from PubChem BioAssay AID1950 (The Scripps Research Institute Molecular Screening Center, 2009).
